Compound activity: PubChem BioAssay, Broad Institute
This is one part of a sample in which hits are shown more often than they occur.
C diff growth: C. difficile growth inhibition; Clostridium difficile clinical isolate growth, OD600, 24 h; active compounds read low; actives 0.25% (n = 86,000); AID 1259249; growth activity, negative = inhibition, % at 16 µg/mL (by protocol);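 active means mean growth activity at or below -80% and every replicate also at or below -80%; inconclusive means mean at or below -80% but some replicate above -80%; inactive means mean growth activity above -80%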;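 further: 0% = DMSO wells and -100% = levofloxacin 16 µg/mL wells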
T cruzi growth-1: inhibitors of T. cruzi proliferation; T. cruzi beta-gal in NIH3T3, GalScreen luminescence, 90 h; inhibition, % at 8.34 µM; actives 5.9% (n = 77,000);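 active means mean inhibition above about 93%, with at least 55% of replicates each passing it, limit read from the data, passing the limit was not always enough; inconclusive means only one of those two conditions holds; inactive means neither condition holds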
T cruzi growth-2: inhibitors of T. cruzi proliferation; shares compounds with T cruzi growth-1; T. cruzi beta-gal in NIH3T3, GalScreen luminescence, 90 h; inhibition, % at 8.35 µM; actives 72% (n = 5,600); AID 651739;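 active means mean replicate inhibition above about 95% and at least 55% of replicates individually reaching it, limit read from the data; inconclusive means only one of the two criteria is met; inactive means neither criterion is met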
T cruzi growth-3: Trypanosoma cruzi proliferation inhibition; inhibition, % at 2.09 µM; T. cruzi beta-gal in NIH3T3, GalScreen luminescence, 90 h; actives 21% (n = 5,600); shares compounds with T cruzi growth-1;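 active means mean inhibition above about 95%, with at least 55% of replicates also reaching it, limit read from the data; inconclusive means meets just one of the two conditions; inactive means meets neither condition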;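 further: plate controls were neutral control median for no effect and positive control median for full effect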
NIH3T3 tox: cytotoxicity in mouse NIH/3T3 fibroblasts | actives 14% (n = 5,600) | NIH/3T3 viability, CellTiter-Glo ATP luminescence, 90 h | cytotoxicity (signal decrease), % at 8.35 µM | shares compounds with T cruzi growth-1;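 active means mean signal decrease across replicates above about 35% based on untreated-well scatter, with enough replicates individually passing, limit read from the data; inconclusive means no rule stated though some were filed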;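 further: 0% = median of neutral control wells and 100% = median of positive control wells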
3T3 cytotox 2: cytotoxicity in mouse NIH/3T3 fibroblasts; shares compounds with T cruzi growth-1; NIH/3T3 viability, CellTiter-Glo ATP luminescence, 90 h; inhibition, % at 24.9 µM; actives 56% (n = 5,600); AID 651744;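 active means mean loss of cell viability signal at or above a set limit, and enough replicates individually reaching it; inconclusive means meets only the mean limit or only the replicate share; inactive means meets neither condition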;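 further: 0% = median of neutral control wells and 100% = median of positive control wells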
Numbers without * were called inactive; ? = inconclusive; nt = no result shown.

SMILES	C diff growth	T cruzi growth-1	T cruzi growth-2	T cruzi growth-3	NIH3T3 tox	3T3 cytotox 2
CCc1cnc(N2[C@H](C#N)[C@@H](c3ccc(-c4cccc(F)c4)cc3)[C@H]2CO)s1	15	109*	110*	81	27	37
COc1ccc(NC(=O)N(C)C[C@@H]2OCCCC[C@@H](C)Oc3ccc(NC(=O)NC(C)C)cc3C(=O)N([C@@H](C)CO)C[C@H]2C)cc1	-1	26	nt	nt	nt	nt
C[C@H](CO)N1C[C@H](C)[C@@H](CN(C)Cc2ccccc2F)Oc2ncc(Br)cc2C1=O	2	2	nt	nt	nt	nt
C[C@H](CO)N1C[C@H](C)[C@H](CN(C)C(=O)Nc2cc(F)ccc2F)Oc2cc(-c3ccc(C#N)cc3)ccc2S1(=O)=O	48	75	nt	nt	nt	nt
C[C@@H]1CCCCO[C@H](CN(C)Cc2ccccc2)[C@H](C)CN([C@@H](C)CO)C(=O)c2cc(NC(=O)CCCN(C)C)ccc2O1	0	-29	nt	nt	nt	nt
O=C(C[C@@H]1CC[C@H]2[C@@H](COC[C@H](O)CN2C(=O)Nc2ccc(F)cc2)O1)NC1Cc2ccccc2C1	nt	60	nt	nt	nt	nt
Cc1cccc(-c2ccc([C@@H]3[C@@H](CO)N4CCCCN(S(=O)(=O)c5cccs5)C[C@@H]34)cc2)c1	1	115*	106*	32	44*	70*
CCc1csc(N2[C@H](C#N)[C@@H](c3ccc(-c4cccc(F)c4)cc3)[C@H]2CO)n1	13	100*	108*	89	29	31*
Cc1ccc(S(=O)(=O)N2CC[C@@H]3[C@H]2c2cc(C#Cc4ccccc4F)ccc2N[C@@H]3CO)cc1	46	?	113*	110*	24	?
COc1ccc(NC(=O)Nc2ccc3c(c2)C(=O)N([C@@H](C)CO)C[C@H](C)[C@@H](CN(C)Cc2ccccc2)OCCCC[C@@H](C)O3)cc1	9	69	nt	nt	nt	nt
CCC(=O)N1[C@@H]2c3ccc(-c4cccc(F)c4)c(=O)n3C[C@@H]2[C@@H](CO)[C@@H]1C(=O)N1CCCCC1	-3	nt	nt	nt	nt	nt
C[C@@H]1CN([C@H](C)CO)C(=O)Cc2cc(NC(=O)C3CC3)ccc2O[C@H]1CN(C)C(=O)Nc1ccc2c(c1)OCO2	1	-23	nt	nt	nt	nt
O=S(=O)(N[C@H]1CC[C@@H](CCn2cc(-c3cccc(F)c3)nn2)O[C@H]1CO)c1ccc(Cl)cc1	nt	111*	56	27	-13	18
C[C@H](CO)N1C[C@H](C)[C@H](CN(C)C(=O)CCCN(C)C)OCCCC[C@H](C)Oc2ccc(NS(=O)(=O)c3ccc(Cl)cc3)cc2C1=O	-2	22	nt	nt	nt	nt
C[C@@H]1CCCCO[C@H](CN(C)S(=O)(=O)c2ccc(Cl)cc2)[C@@H](C)CN([C@H](C)CO)C(=O)c2cc(NC(=O)Nc3ccc(C(F)(F)F)cc3)ccc2O1	4	112*	102*	108*	17	31*
O=C(NCC[C@@H]1CC[C@H](NC(=O)c2cccnc2)[C@@H](CO)O1)Nc1ccc(Cl)cc1	26	30	nt	nt	nt	nt
Cc1ccc(S(=O)(=O)N(C)C[C@@H]2Oc3ncc(-c4cccc(C(F)(F)F)c4)cc3C(=O)N([C@H](C)CO)C[C@@H]2C)cc1	3	126*	106*	63	48*	43*
C[C@@H]1CCCCO[C@H](CN(C)C(=O)c2ccncc2)[C@H](C)CN([C@@H](C)CO)C(=O)c2cc(NC(=O)NC3CCCCC3)ccc2O1	-7	8	nt	nt	nt	nt
CO[C@@H]1CN(C)C(=O)c2ccc(NC(=O)c3nc4ccccc4s3)cc2OC[C@@H](C)N(Cc2cccnc2)C[C@H]1C	10	73	nt	nt	nt	nt
C/C=C/c1ccc([C@@H]2[C@H](C#N)N(c3nc(CC)cs3)[C@H]2CO)cc1	8	104*	105*	83	21	27*
COc1ccc(C#Cc2ccc([C@@H]3[C@H]4CN(C(=O)Nc5ccc(F)cc5)CCCCN4[C@H]3CO)cc2)cc1	49	1	nt	nt	nt	nt
Cc1cccc(S(=O)(=O)N2CCCCN3[C@H](CO)[C@H](c4ccc(-c5ccccc5)cc4)[C@H]3C2)c1	52	62	nt	nt	nt	nt
C[C@@H]1CN([C@H](C)CO)C(=O)c2cc(N(C)C)ccc2O[C@@H](C)CCCCO[C@H]1CN(C)S(=O)(=O)c1ccc(Cl)cc1	-4	57	nt	nt	nt	nt
COc1ccc(NC(=O)N2C[C@@H](O)COC[C@H]3O[C@@H](CC(=O)NCc4ccncn4)CC[C@@H]32)cc1	-6	-8	nt	nt	nt	nt
OC[C@@H]1[C@H](c2ccc(-c3cccnc3)cc2)[C@H]2CN(CC3CCOCC3)CCCCN12	-4	97*	?	83	-9	7
SMILES	C diff growth	T cruzi growth-1	T cruzi growth-2	T cruzi growth-3	NIH3T3 tox	3T3 cytotox 2
CCC(=O)N1CC[C@@H]2[C@H](CO)Nc3ccc(-c4ccc(C(=O)N(C)C)cc4)cc3[C@@H]21	-7	108*	101*	57	3	-2
Cc1ccc(-c2ccc3c(c2)O[C@@H](CN(C)Cc2ccccc2)[C@@H](C)CN([C@H](C)CO)S3(=O)=O)cc1	-1	115*	84	103*	4	103*
COc1ccccc1C#Cc1ccc([C@@H]2[C@H]3CN(C(=O)C4CC4)CCCCN3[C@H]2CO)cc1	-4	103*	109*	50	?	102*
Cc1cccc(S(=O)(=O)N2CCCCN3[C@H](CO)[C@@H](c4ccc(-c5ccccc5)cc4)[C@@H]3C2)c1	-6	105*	99*	64	26	11
COc1ccccc1NC(=O)N1CCCCN2[C@H](C1)[C@H](c1ccc(-c3cccc(C#N)c3)cc1)[C@@H]2CO	7	82	nt	nt	nt	nt
COc1cccc(C#Cc2ccc3c(c2)O[C@H](CN(C)S(=O)(=O)c2ccccc2F)[C@@H](C)CN([C@@H](C)CO)S3(=O)=O)c1	2	118*	111*	116*	38*	27*
C[C@@H]1CN([C@H](C)CO)S(=O)(=O)c2ccc(C#CCN(C)C)cc2O[C@H]1CN(C)C(=O)C1CCCCC1	-2	nt	nt	nt	nt	nt
COc1ccc(S(=O)(=O)Nc2ccc3c(c2)CC(=O)N([C@@H](C)CO)C[C@H](C)[C@@H](CN(C)Cc2ccc(-c4ccccc4)cc2)O3)cc1	7	88	nt	nt	nt	nt
COc1ccc2c3c(n(C)c2c1)[C@H](CO)N(Cc1ccccc1Cl)CC31CCN(C(=O)CC2CC2)CC1	10	nt	nt	nt	nt	nt
CC(C)C(=O)Nc1ccc2c(c1)C(=O)N(C)[C@H]1CC[C@@H](CC(=O)NCc3ccccc3)O[C@@H]1CO2	4	27	nt	nt	nt	nt
Cc1ccc(S(=O)(=O)N(C)C[C@@H]2OCCCC[C@H](C)Oc3ccc(NS(=O)(=O)c4ccc(F)cc4)cc3C(=O)N([C@H](C)CO)C[C@@H]2C)cc1	0	108*	97*	71	-20	-1
CC1C=NC(S(=O)(=O)N2CC[C@@H]3[C@@H](CO)N(C)c4ccc(-c5ccc(F)cc5)cc4[C@@H]32)=N1 (stereo partly specified)	-21	64	nt	nt	nt	nt
C[C@H](CO)N1C[C@H](C)[C@@H](CN(C)Cc2cccnc2)Oc2cc(-c3ccccc3)ccc2S1(=O)=O	-3	84	nt	nt	nt	nt
O=C(C1CC1)N1CCCCN2[C@H](CO)[C@@H](c3ccc(-c4cccc(F)c4)cc3)[C@@H]2C1	-8	75	nt	nt	nt	nt
